# Out of some 59,000 compounds screened, about 6,500 (11%) were called active. Inconclusive results (about 15%) are left out. Rule as the data show it: active = max dye-equivalent concentration above about 10 nM; inconclusive = mostly about 1.1 nM to 9.6 nM; inactive = weaker than that. Shown is part of a subset that was picked to be rich in actives.
# Assay: qHTS Assay for Spectroscopic Profiling in A350 Spectral Region
# Settings: Compound autofluorescence, 340/450 nm, Alexa 350 dye-equivalents; stronger effect = higher value
row,SMILES,max dye-equivalent concentration
1,N#CC1=C(N)Oc2n[nH]c(CSc3ccccc3)c2C12C(=O)Nc1ccccc12 (stereo unspecified),inactive
2,CN(C(=O)COc1ccccc1)c1nnc(-c2ccncc2)s1,inactive
3,O=C(CSc1nc(-c2ccco2)cc(C(F)(F)F)n1)NCc1cccs1,inactive
4,O=c1c2cc3c(=O)n(CC4CCCO4)c(=O)c3cc2c(=O)n1CC1CCCO1 (stereo unspecified),inactive
5,CC1CCCCN1S(=O)(=O)c1ccc(C(=O)Nc2nnc(-c3cccs3)o2)cc1 (stereo unspecified),inactive
6,COc1ccc(CCNC(=O)CSc2nnc(-c3cccc(F)c3)o2)cc1OC,inactive
7,CC(=C1C(=O)c2ccccc2C1=O)N1CCN(c2ccccn2)CC1,inactive
8,COCCCNC(=O)C1CC(=O)N(c2ccc(C)cc2)C1 (stereo unspecified),inactive
9,C=CCn1c(N)c(C(=O)OCC(C)C)c2nc3ccccc3nc21,4.5 µM (active)
10,O=c1[nH]c(-c2ccccc2)c(-c2ccccc2)[nH]1,0.014 µM (active)
11,C=CCn1c(SCn2nnc3ccccc3c2=O)nnc1-c1ccc(Cl)cc1,inactive
12,Cc1ccc(-c2noc(CN3CCN(Cc4ccccc4)CC3)n2)cc1,inactive
13,c1ccc(CSc2nnc(-c3ccco3)n2Cc2ccccc2)cc1,inactive
14,CC(=O)Nc1ccc(-c2cn3cccnc3n2)cc1,6.3 µM (active)
15,CC1=C2C(=O)OC(c3ccoc3)C2(C)CCC1 (stereo unspecified),inactive
16,c1ccc(-c2cn3cccnc3n2)cc1,4.8 µM (active)

row,SMILES,max dye-equivalent concentration
1,CCN1CCN(C(=O)CN(C)S(=O)(=O)c2ccc(OC)cc2)CC1,inactive
2,Cc1nc2nc3c(cn2n1)C(=O)CC(c1ccccc1)C3 (stereo unspecified),inactive
3,O=c1ccn(Cc2ccccc2Cl)cc1,inactive
4,CC(C)Cn1c(N)c(C(=O)NCc2cccs2)c2nc3ccccc3nc21,0.35 µM (active)
5,COc1ccc(C(=O)Nc2ccc(S(=O)(=O)Nc3onc(C)c3C)cc2)cc1OC,inactive
6,O=c1[nH]c(CSc2ncc(-c3ccc(F)cc3)n2Cc2ccco2)nc2ccccc12,inactive
7,CC1CCCC(NC(=O)CN2CCN(Cc3ccc(Cl)cc3)C2=O)C1C (stereo unspecified),inactive
8,O=C(NCCN1CCOCC1)c1c(F)c(F)c(F)c(F)c1F,inactive
9,O=C(CSc1nc2ccccc2[nH]1)c1cccs1,inactive
10,CC1(C)CC(CCC(=O)Nc2ccccc2Cl)C(=O)O1 (stereo unspecified),inactive
11,CC1CCc2c(sc(NC(=O)c3ccc(Cn4cc(Br)cn4)o3)c2C(N)=O)C1 (stereo unspecified),0.11 µM (active)
12,O=C(CSc1nnc(Cc2ccccc2)n1-c1ccccc1)N1CCOCC1,inactive
13,C=CCn1c(N)c(S(=O)(=O)c2cccs2)c2nc3ccccc3nc21,5.3 µM (active)
14,COc1c(O)cccc1-c1nnn(CCC(=O)OCC(=O)c2ccccc2)n1,inactive
15,CCOC(=O)c1c(C)oc2ccc(OCC(=O)N(CC)CC)cc12,inactive
